Assay outcomes: PubChem, several laboratories
MPTP block – permeability transition pore inhibition. isolated mouse mitochondria, Ca2+ swelling absorbance, 30 min. inhibition, % at 10 µM. AID 602449. hit rate 1.4% among 360,000;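 active means inhibition of 50% or more, scaled per plate between neutral and stimulator controls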
CRFBP-R2 agonist – agonists of human CRF-binding protein/CRF-R2 receptor complex; HEK293 CRF-R2/CRF-BP, calcium dye fluorescence (FLIPR); percent of saturating CRF peptide response; activation, % at 13.2 µM; hit rate 0.46% among 350,000;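 active means activation of at least 50%, plus an integration ratio under a set limit after plate pattern correction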
NR3A LBD binder – NR3A (human) ligand-binding domain modulation. NR3A LBD differential scanning fluorimetry, Tm shift; 0% = protein alone, 100% = glycine-bound protein. Tm shift relative to glycine control, % at 25 µM. hit rate 2.5% among 340,000;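 active means melting temperature shift of at least 10% of the positive control shift, at one fixed dose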
CRFBP-R2 block – CRF-BP/CRF-R2 complex antagonism | HEK293 CRF-R2/CRF-BP, CRF-induced calcium fluorescence | inhibition, % at 11.8 µM | hit rate 0.59% among 350,000 | AID 588475;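 active means inhibition of the ligand-induced calcium signal above about 50% at the single tested concentration, limit read from the data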
ANO1 activ – activators or potentiators of mouse TMEM16A chloride channel | HEK293 TMEM16A/YFP-H148Q/I152L, iodide quench fluorescence; active compounds read low | hit rate 0.3% among 340,000 | B-score at 10 µM | Q8BHY3;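 active means fluorescence-ratio B-score plate-corrected deviation score at least 3 library SD below zero, with starting fluorescence score within 5 deviations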;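 further: channel opened by trigger with iodide after compound preincubation; score built on the fluorescence ratio of max minus min over baseline; more negative score means more quench and so TMEM16A activation or potentiation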
Target sequence (Q8BHY3 whole entry, looked up): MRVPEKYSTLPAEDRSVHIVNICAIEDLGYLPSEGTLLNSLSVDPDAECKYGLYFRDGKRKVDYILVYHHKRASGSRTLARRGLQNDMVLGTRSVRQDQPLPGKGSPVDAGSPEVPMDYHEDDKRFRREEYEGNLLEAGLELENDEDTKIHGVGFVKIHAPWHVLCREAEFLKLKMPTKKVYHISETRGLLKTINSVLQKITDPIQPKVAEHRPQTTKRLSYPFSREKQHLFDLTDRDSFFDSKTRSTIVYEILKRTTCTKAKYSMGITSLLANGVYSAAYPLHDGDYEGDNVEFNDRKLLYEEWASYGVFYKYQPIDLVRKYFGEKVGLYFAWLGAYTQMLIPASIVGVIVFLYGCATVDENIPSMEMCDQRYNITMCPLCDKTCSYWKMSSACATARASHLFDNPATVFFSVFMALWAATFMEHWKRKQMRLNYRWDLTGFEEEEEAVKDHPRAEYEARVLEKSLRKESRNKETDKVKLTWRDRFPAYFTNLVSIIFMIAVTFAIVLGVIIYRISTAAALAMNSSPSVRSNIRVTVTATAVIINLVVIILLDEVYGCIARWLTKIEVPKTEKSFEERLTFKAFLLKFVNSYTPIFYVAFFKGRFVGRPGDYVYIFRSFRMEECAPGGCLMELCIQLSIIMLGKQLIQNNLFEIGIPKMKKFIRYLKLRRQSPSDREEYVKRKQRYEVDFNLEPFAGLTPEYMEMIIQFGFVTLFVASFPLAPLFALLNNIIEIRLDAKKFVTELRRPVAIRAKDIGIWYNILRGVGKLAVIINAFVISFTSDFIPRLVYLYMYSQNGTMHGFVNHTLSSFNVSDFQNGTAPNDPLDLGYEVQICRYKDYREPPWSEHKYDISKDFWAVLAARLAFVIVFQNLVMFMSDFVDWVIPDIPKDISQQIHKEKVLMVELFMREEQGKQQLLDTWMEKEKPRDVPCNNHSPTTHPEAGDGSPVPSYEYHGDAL
ANO1 block – inhibitors of mouse TMEM16A calcium-activated chloride channel. Q8BHY3. HEK293 TMEM16A/YFP iodide influx fluorescence, ionomycin. normalized B-score (activity score, 25-100; higher = stronger inhibition) at 10 µM. hit rate 1.2% among 310,000;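 active means ratio plate-corrected score three or more library SD toward inhibition, starting fluorescence score within five deviations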;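 further: score derived from kinetic fluorescence span divided by baseline fluorescence per well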
Hits are given with their value; – = inactive; · = no result given; ! = a repeat was not active. Hits are enriched below; roughly 5.1% of the tested compounds scored in any of these assays.

SMILES	MPTP block	CRFBP-R2 agonist	NR3A LBD binder	CRFBP-R2 block	ANO1 activ	ANO1 block
CC1NC(=O)NC(=O)C1Br (stereo unspecified)	–	–	–	–	–	·
CC(=NCCC1=CCCCC1)c1c(O)n(-c2ccccc2)c(=O)[nH]c1=O	–	–	–	–	–	–
CCN(CC)c1ccc(C=C2C(=O)N(C)C(=S)N(C)C2=O)o1	–	88	–	–	–	–
COc1cccc(C2CCN(C)C2)c1 (stereo unspecified)	–	–	·	–	·	·
O=C(CCl)Nc1nccs1	–	–	–	62.5	–	–
COc1ccc(-n2c(O)c(/C=C/C=Nc3ccccc3)c(=O)[nH]c2=O)cc1	–	105	–	–	–	–
Cc1nc2cc([N+](=O)[O-])ccc2c(=O)n1-c1ccc(Br)cc1	–	–	–	–	-13.4	–
COC(=O)Cn1cc(/C=C2\C(=O)NC(=O)N(c3ccc(OC)cc3)C2=O)c2ccccc21	–	81	–	–	·	–
CC1=C[C@@H]2c3cccc4[nH]cc(c34)C[C@H]2N(C)C1	–	–	·	–	-14	–
Cc1cc(C)cc(N2C(=O)/C(=C\c3ccc(N4CCN(C)CC4)o3)C(=O)NC2=S)c1	–	57	–	–	–	–
O=c1[nH]c(=O)n(C2CCCCC2)c(O)c1C=Nc1ccc(N2CCOCC2)cc1	–	–	–	–	–	–
C[C@]12C[C@@H](O)[C@H](O)CC1=CCC1C2CC[C@@]2(C)C1CC[C@@H]2O (stereo partly specified)	–	–	–	–	–	·
CN1C(=O)C(=Cc2ccc(SC3CCCCC3)o2)C(=O)N(C)C1=O	–	–	–	–	–	–
CCn1c(O)c(C=Nc2ccc(N3CCOCC3)c(Br)c2)c(=O)n(CC)c1=S	–	99.5	–	–	–	–
O=C(Cc1cc(=O)oc2cc(O)ccc12)NN=Cc1ccc(N(CCCl)CCCl)cc1	–	–	18.3	–	–	·
COc1cccc(CNCCc2c[nH]c3ccccc23)c1	–	–	–	–	·	–
COc1ccc(Cn2c(O)c(C=NCCN3CCOCC3)c(=O)[nH]c2=O)cc1	–	–	–	–	–	–
CC(=O)OC1C(=O)OCC23CCC4(C)OC4C2OC2CC(OC(=O)C=CC=CC(=O)OCCC1C)C3(C)C21CO1 (stereo unspecified)	–	–	–	–	–	·
Cc1nc2ccccc2c(=O)n1-c1ccc([N+](=O)[O-])cc1	–	–	–	–	–	–
O=c1[nH]c(=O)n(-c2ccc(Br)cc2)c(O)c1C=NCCN1CCCCC1	–	–	–	–	–	–
Cc1cc(C(=O)C[N+]23CCN(CC2)CC3)c(C)n1-c1ccc(Br)cc1	–	–	–	–	–	–
CCN(CC)c1ccc(N=Cc2c(O)n(Cc3ccccc3)c(=O)[nH]c2=O)cc1	–	190!	–	–	–	–
COc1ccc(N2C(=O)NC(=O)/C(=C\c3cn(C)c4ccccc34)C2=O)cc1	–	120	–	–	–	–
COC1=C(OC)[C@]23CCc4ccc(OC)c(OC)c4[C@]2(CCN3C)CC1=O	–	–	12.9	–	–	·
O=c1[nH]c(=O)n(-c2ccccc2Cl)c(O)c1C=NCCN1CCCCC1	–	–	401.4	–	–	–
CSc1ccc(C(=O)C2CCCN(Cc3cnc(SC)nc3)C2)cc1 (stereo unspecified)	–	–	–	–	–	25
O=C(Nc1nccs1)C(Cl)(Cl)Cl	–	–	–	–	–	–
NC(Cc1ccccc1Cl)c1nn[nH]n1 (stereo unspecified)	–	–	·	–	·	·
CCOC(=O)C(O)(c1ccc(NC(=S)NC(=O)c2ccc(Cl)cc2Cl)cc1)C(F)(F)F (stereo unspecified)	–	147.8	–	–	–	–
CCn1c(O)c(C=Nc2ccc(N3CCOCC3)cc2)c(=O)n(CC)c1=S	–	97.0	–	–	–	–
